Source: the supplement of paper PMC10849652
Targets with a hit are over-represented here; the source holds about 8,800 in all. About 0.5% of all pairs of compound and target were hits.

What was measured:
Experiment in all cases: log2 fold change, soluble protein after heating vs DMSO (PISA); higher = thermal stabilisation; K562 lysate, 10 uM; active = over 0.2 and 3.5 SD of the protein, either way, in both replicates (recomputed)
[1] = compound: NCC(=O)Nc1ccc(-n2nc(C(F)(F)F)cc2-c2ccc3c(ccc4ccccc43)c2)cc1
Method in brief: (§1)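 Dounce homogenisation of K562 pellets in PBS pH 7.4 with 1 mM MgCl2 produced a crude extract, used at 1 mg/mL protein. Exposure to 10 μM compound lasted 30 min, and aliquots were then heated for 3 min across 48°C-58°C, pooled and brought to 0.5% NP-40 at 4°C. The supernatant after 21,000xg for 90 min was quantified by TMTpro 16plex LC-MS/MS with channel sums equalised. Duplicate values are given as log-two fold change in thermal stability relative to solvent controls.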

vorinostat = compound: O=C(CCCCCCC(=O)Nc1ccccc1)NO [vorinostat]
Method in brief: as §1

silmitasertib = compound: O=C(O)c1ccc2c(c1)nc(Nc1cccc(Cl)c1)c1ccncc12 [silmitasertib]
Method in brief: as §1

[2] = compound: O=C1NC(=O)C(c2cnc3ccccn23)=C1c1cn2c3c(cc(F)cc13)CN(C(=O)N1CCCCC1)CC2
Method in brief: as §1

entospletinib = compound: c1cn2cc(-c3ccc4cn[nH]c4c3)nc(Nc3ccc(N4CCOCC4)cc3)c2n1 [entospletinib]
Method in brief: as §1

Measured: log2 fold change

PPM1H (UniProt Q9ULR3)
inactive: [1] -0.004 | vorinostat 0.206 | silmitasertib -0.05 | [2] -0.045 | entospletinib -0.002

PPFIA2 (UniProt O75334)
inactive: [1] 0.05 | vorinostat -0.053 | silmitasertib -0.074 | [2] 0.069 | entospletinib -0.036

PPT2 isoform 3 (UniProt Q9UMR5)
inactive: [1] 0.055 | silmitasertib 0.034 | [2] -0.018 | entospletinib -0.006
active: vorinostat 0.398

PFKP (UniProt Q01813)
inactive: [1] 0.004 | vorinostat 0.009 | silmitasertib 0.008 | [2] 0.03 | entospletinib 0.049

POLB (UniProt P06746)
active: vorinostat -0.302
inactive: [1] 0.027 | silmitasertib -0.106 | [2] -0.023 | entospletinib 0.022

PMS2 (UniProt P54278)
active: vorinostat -0.384
inactive: [1] 0.064 | silmitasertib 0.026 | [2] 0.027 | entospletinib 0.001

PRAME (UniProt P78395)
inactive: [1] 0.025 | silmitasertib 0.043 | [2] 0.004 | entospletinib 0.048
active: vorinostat -0.283

PITRM1 isoform 2 (UniProt Q5JRX3)
UniProt Q5JRX3, sequence (Q5JRX3 whole entry, looked up): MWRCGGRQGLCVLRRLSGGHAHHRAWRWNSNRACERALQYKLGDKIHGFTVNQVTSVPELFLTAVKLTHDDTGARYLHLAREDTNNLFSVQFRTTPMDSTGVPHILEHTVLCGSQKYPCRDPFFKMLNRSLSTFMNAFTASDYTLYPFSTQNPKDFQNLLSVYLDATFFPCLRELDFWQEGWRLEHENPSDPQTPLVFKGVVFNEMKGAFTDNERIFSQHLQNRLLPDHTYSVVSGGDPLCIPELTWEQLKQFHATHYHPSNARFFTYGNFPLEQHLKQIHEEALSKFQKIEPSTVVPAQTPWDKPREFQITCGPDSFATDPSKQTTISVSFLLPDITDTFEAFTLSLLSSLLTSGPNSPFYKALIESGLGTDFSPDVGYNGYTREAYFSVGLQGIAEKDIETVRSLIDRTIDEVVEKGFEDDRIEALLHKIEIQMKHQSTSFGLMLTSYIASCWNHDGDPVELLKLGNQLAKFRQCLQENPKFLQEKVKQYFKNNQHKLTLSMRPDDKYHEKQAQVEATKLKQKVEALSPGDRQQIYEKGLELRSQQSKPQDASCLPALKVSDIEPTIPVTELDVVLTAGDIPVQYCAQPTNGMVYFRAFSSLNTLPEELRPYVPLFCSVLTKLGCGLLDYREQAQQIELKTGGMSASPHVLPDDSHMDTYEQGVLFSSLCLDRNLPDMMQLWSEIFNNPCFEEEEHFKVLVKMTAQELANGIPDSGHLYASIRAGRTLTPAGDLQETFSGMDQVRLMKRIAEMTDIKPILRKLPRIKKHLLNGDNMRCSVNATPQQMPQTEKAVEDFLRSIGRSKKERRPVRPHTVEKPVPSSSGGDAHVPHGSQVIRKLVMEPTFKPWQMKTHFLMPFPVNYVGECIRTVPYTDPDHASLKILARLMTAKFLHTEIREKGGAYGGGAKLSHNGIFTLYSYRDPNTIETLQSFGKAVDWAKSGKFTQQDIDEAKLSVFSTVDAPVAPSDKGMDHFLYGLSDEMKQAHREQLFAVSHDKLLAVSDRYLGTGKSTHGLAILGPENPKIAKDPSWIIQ
inactive: [1] 0.003 | vorinostat 0.111 | silmitasertib 0.006 | [2] -0.011 | entospletinib 0.002

PCBP2 isoform 8 (UniProt Q15366)
UniProt Q15366, sequence (Q15366 whole entry, looked up): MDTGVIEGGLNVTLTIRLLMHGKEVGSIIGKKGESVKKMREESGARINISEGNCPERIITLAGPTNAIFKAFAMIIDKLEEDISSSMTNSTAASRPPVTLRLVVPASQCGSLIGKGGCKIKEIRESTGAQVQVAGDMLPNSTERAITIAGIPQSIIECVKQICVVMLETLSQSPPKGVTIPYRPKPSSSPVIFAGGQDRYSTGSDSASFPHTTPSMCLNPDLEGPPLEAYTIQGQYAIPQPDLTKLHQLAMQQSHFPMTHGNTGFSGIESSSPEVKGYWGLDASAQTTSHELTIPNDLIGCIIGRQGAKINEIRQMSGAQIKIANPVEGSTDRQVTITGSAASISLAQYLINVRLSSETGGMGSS
inactive: [1] -0.06 | silmitasertib -0.037 | [2] 0.054 | entospletinib -0.091
active: vorinostat -0.489

PFKFB4 (UniProt Q16877)
active: vorinostat -0.369
inactive: [1] 0.007 | silmitasertib 0 | [2] -0.031 | entospletinib 0.051

PTGES2 (UniProt Q9H7Z7)
inactive: [1] -0.175 | vorinostat -0.197 | silmitasertib 0.304 | [2] 0.12 | entospletinib 0.085

PRKCB isoform 2 (UniProt P05771)
UniProt P05771, sequence (P05771 whole entry, looked up): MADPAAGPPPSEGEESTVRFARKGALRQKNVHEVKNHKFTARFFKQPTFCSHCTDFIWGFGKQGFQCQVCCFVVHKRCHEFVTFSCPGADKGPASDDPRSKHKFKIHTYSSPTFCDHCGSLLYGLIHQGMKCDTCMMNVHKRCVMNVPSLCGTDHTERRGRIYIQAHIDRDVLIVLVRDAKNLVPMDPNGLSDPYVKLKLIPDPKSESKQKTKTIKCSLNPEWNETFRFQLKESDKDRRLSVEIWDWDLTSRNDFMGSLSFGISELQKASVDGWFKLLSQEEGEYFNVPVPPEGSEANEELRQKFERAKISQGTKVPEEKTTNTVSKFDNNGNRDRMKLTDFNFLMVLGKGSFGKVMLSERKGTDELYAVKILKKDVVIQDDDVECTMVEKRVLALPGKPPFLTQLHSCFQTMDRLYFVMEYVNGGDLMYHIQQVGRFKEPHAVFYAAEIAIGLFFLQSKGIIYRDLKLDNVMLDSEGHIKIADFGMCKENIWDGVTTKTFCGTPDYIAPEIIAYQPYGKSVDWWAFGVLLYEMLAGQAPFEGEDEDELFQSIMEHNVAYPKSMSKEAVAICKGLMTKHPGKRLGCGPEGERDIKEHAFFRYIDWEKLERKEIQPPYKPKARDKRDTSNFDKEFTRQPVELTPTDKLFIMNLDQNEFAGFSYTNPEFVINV
inactive: [1] 0.046 | vorinostat -0.145 | silmitasertib 0.012 | [2] -0.164 | entospletinib 0.004

PHKG1 isoform 2 (UniProt Q16816)
inactive: [1] 0.053 | vorinostat -0.342 | silmitasertib 0.259 | [2] -0.123 | entospletinib -0.002

POLR3E (UniProt Q9NVU0)
active: vorinostat -0.263
inactive: [1] -0.017 | silmitasertib -0.023 | [2] 0.027 | entospletinib -0.004

PHGDH (UniProt O43175)
inactive: [1] 0.023 | silmitasertib 0.031 | [2] 0.028 | entospletinib 0.016
active: vorinostat -0.939

POLR2B (UniProt P30876)
inactive: [1] 0.03 | silmitasertib 0.034 | [2] 0.024 | entospletinib -0.008
active: vorinostat -0.344

PIKFYVE (UniProt Q9Y2I7)
inactive: [1] 0.031 | silmitasertib 0.03 | [2] -0.026 | entospletinib -0.014
active: vorinostat -0.476

PRIM1 (UniProt P49642)
UniProt P49642, sequence (P49642 whole entry, looked up): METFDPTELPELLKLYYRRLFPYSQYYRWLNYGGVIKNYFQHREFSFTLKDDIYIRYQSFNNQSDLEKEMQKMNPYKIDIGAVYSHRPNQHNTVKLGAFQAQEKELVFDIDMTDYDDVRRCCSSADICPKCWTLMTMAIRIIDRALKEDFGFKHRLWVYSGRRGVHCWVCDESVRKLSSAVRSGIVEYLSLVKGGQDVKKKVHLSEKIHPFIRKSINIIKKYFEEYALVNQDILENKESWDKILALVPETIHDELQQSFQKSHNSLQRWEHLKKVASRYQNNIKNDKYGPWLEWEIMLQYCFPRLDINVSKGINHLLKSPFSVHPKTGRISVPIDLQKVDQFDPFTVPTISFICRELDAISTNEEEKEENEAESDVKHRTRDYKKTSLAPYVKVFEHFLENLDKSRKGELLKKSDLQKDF
active: vorinostat -0.284
inactive: [1] -0.015 | silmitasertib 0.049 | [2] 0.024 | entospletinib 0.035

PES1 (UniProt O00541)
inactive: [1] 0.03 | vorinostat -0.193 | silmitasertib 0.037 | [2] 0.014 | entospletinib -0.015

PHOSPHO2 (UniProt Q8TCD6)
inactive: [1] -0.051 | vorinostat 0.181 | silmitasertib -0.002 | [2] 0.001 | entospletinib -0.116

PFDN2 (UniProt Q9UHV9)
inactive: [1] -0.049 | vorinostat 0.098 | silmitasertib 0.015 | [2] -0.068 | entospletinib 0.007

PLEKHO2 (UniProt Q8TD55)
inactive: [1] 0.045 | vorinostat -0.103 | silmitasertib 0.347 | [2] -0.018 | entospletinib 0.082

PTPN6 isoform 4 (UniProt P29350)
inactive: [1] -0.001 | vorinostat -0.039 | silmitasertib 0.078 | [2] 0.006 | entospletinib 0.107

PGPEP1 (UniProt Q9NXJ5)
inactive: [1] 0 | silmitasertib 0.009 | [2] 0.012 | entospletinib -0.049
active: vorinostat -0.526

PRKD3 (UniProt O94806)
inactive: [1] -0.116 | vorinostat -0.182 | silmitasertib 0.224 | [2] 0.076 | entospletinib 0.013

PGLS (UniProt O95336)
inactive: [1] -0.08 | vorinostat 0.079 | silmitasertib -0.034 | [2] 0.072 | entospletinib 0.003

PUS3 (UniProt Q9BZE2)
inactive: [1] 0.051 | silmitasertib 0.11 | [2] 0.017 | entospletinib -0.041
active: vorinostat -0.527

POMP (UniProt Q9Y244)
inactive: [1] -0.016 | vorinostat -0.028 | silmitasertib 0.05 | [2] 0.014 | entospletinib -0.12

PRIMPOL (UniProt Q96LW4)
UniProt Q96LW4, sequence (Q96LW4 whole entry, looked up): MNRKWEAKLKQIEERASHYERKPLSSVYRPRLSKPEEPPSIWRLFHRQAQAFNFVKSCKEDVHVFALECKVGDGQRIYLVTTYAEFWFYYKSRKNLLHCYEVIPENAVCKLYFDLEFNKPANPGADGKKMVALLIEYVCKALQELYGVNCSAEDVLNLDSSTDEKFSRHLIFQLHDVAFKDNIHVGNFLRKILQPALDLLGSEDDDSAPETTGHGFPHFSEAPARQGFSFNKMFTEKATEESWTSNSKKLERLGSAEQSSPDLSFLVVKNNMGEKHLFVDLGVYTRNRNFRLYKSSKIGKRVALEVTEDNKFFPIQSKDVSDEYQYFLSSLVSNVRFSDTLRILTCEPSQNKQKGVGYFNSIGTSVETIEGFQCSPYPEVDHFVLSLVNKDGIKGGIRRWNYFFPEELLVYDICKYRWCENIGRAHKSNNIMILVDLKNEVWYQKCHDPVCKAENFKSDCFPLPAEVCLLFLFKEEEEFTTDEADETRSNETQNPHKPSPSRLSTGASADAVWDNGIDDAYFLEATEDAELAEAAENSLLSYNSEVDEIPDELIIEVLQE
active: vorinostat -0.337
inactive: [1] -0.03 | silmitasertib 0.034 | [2] -0.028 | entospletinib 0.029

PPME1 isoform 4 (UniProt Q9Y570)
inactive: [1] -0.02 | vorinostat -0.03 | silmitasertib 0.013 | [2] 0.005 | entospletinib 0.031

PLIN2 (UniProt Q99541)
UniProt Q99541, sequence (Q99541 whole entry, looked up): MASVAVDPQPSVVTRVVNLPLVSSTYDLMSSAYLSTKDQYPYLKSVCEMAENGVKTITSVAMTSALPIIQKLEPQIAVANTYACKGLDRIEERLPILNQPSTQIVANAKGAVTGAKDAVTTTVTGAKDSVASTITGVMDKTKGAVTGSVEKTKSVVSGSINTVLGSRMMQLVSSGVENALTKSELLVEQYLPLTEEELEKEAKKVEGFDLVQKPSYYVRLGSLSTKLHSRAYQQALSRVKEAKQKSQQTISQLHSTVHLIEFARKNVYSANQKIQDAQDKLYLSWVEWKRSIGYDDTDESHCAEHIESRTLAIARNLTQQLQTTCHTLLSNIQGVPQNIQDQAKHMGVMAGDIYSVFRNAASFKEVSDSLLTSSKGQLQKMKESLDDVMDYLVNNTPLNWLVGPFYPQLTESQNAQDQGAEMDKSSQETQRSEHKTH
inactive: [1] 0.012 | vorinostat 0.063 | silmitasertib -0.008 | [2] 0.008 | entospletinib -0.032

PI4KA (UniProt P42356)
inactive: [1] -0.011 | silmitasertib 0.077 | [2] 0.004 | entospletinib 0.031
active: vorinostat -0.426

PTPN1 (UniProt P18031)
UniProt P18031, sequence (P18031 whole entry, looked up): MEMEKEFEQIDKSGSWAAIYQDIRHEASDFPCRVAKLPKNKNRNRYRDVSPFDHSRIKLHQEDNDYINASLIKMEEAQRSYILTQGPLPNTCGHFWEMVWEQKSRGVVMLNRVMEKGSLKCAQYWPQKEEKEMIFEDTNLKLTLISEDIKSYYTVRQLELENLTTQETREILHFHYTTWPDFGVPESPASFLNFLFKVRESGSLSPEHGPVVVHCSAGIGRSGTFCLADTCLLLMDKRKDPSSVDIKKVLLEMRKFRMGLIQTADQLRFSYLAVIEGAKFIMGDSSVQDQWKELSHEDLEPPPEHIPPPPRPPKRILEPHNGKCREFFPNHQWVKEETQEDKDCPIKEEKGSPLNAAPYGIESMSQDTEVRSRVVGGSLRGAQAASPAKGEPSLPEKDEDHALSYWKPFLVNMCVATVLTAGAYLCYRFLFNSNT
inactive: [1] -0.005 | silmitasertib 0.04 | [2] 0.012 | entospletinib 0.048
active: vorinostat -0.29

PPIL2 (UniProt Q13356)
active: vorinostat -0.32
inactive: [1] 0.015 | silmitasertib 0.019 | [2] -0.009 | entospletinib 0.014

PDIA4 (UniProt P13667)
inactive: [1] 0.001 | vorinostat 0.119 | silmitasertib -0.011 | [2] 0.021 | entospletinib 0.004

POLR2F (UniProt P61218)
inactive: [1] -0.019 | vorinostat 0.171 | silmitasertib 0.008 | [2] 0.027 | entospletinib -0.086

PPP2R5B (UniProt Q15173)
inactive: [1] 0.077 | vorinostat -0.075 | silmitasertib -0.007 | [2] -0.065 | entospletinib 0.028

PPCDC (UniProt Q96CD2)
inactive: [1] 0.001 | vorinostat -0.002 | silmitasertib 0.071 | [2] -0.015 | entospletinib 0.002

POLR2M (UniProt P0CAP2)
inactive: [1] 0.034 | vorinostat 0 | silmitasertib -0.029 | [2] -0.027 | entospletinib 0.076

PRMT7 (UniProt Q9NVM4)
inactive: [1] -0.017 | vorinostat -0.174 | silmitasertib -0.011 | [2] 0.04 | entospletinib -0.018

PDF (UniProt Q9HBH1)
inactive: [1] -0.095 | vorinostat -0.232 | silmitasertib 0.044 | [2] 0 | entospletinib -0.004

PIGO (UniProt Q8TEQ8)
inactive: [1] -0.156 | vorinostat 0.15 | silmitasertib 0.18 | [2] 0.121 | entospletinib -0.015

PPP2CA (UniProt P67775)
inactive: [1] -0.079 | vorinostat 0.076 | silmitasertib -0.021 | [2] -0.004 | entospletinib 0

PRKCD (UniProt Q05655)
inactive: [1] 0.008 | vorinostat -0.075 | silmitasertib -0.006 | [2] -0.005 | entospletinib 0.019

PEF1 (UniProt Q9UBV8)
active: vorinostat 0.467
inactive: [1] -0.186 | silmitasertib -0.005 | [2] -0.008 | entospletinib -0.009

PIP4P2 (UniProt Q8N4L2)
inactive: [1] 0.004 | vorinostat 0.029 | silmitasertib 0.034 | [2] 0.034 | entospletinib -0.05

PIK3CB (UniProt P42338)
inactive: [1] -0.041 | vorinostat -0.395 | silmitasertib 0.321 | [2] -0.046 | entospletinib 0.038

PSMB9 (UniProt P28065)
inactive: [1] 0.07 | vorinostat 0.057 | silmitasertib 0.008 | [2] 0.081 | entospletinib 0

PPOX (UniProt P50336)
inactive: [1] 0 | vorinostat -0.142 | silmitasertib 0.11 | [2] 0.016 | entospletinib 0

PRC1 (UniProt O43663)
inactive: [1] 0.012 | silmitasertib 0.046 | [2] -0.02 | entospletinib 0.023
active: vorinostat -0.387

PDCD10 (UniProt Q9BUL8)
inactive: [1] -0.009 | vorinostat 0.158 | silmitasertib -0.001 | [2] -0.037 | entospletinib 0.011

POLD1 (UniProt P28340)
UniProt P28340, sequence (P28340 whole entry, looked up): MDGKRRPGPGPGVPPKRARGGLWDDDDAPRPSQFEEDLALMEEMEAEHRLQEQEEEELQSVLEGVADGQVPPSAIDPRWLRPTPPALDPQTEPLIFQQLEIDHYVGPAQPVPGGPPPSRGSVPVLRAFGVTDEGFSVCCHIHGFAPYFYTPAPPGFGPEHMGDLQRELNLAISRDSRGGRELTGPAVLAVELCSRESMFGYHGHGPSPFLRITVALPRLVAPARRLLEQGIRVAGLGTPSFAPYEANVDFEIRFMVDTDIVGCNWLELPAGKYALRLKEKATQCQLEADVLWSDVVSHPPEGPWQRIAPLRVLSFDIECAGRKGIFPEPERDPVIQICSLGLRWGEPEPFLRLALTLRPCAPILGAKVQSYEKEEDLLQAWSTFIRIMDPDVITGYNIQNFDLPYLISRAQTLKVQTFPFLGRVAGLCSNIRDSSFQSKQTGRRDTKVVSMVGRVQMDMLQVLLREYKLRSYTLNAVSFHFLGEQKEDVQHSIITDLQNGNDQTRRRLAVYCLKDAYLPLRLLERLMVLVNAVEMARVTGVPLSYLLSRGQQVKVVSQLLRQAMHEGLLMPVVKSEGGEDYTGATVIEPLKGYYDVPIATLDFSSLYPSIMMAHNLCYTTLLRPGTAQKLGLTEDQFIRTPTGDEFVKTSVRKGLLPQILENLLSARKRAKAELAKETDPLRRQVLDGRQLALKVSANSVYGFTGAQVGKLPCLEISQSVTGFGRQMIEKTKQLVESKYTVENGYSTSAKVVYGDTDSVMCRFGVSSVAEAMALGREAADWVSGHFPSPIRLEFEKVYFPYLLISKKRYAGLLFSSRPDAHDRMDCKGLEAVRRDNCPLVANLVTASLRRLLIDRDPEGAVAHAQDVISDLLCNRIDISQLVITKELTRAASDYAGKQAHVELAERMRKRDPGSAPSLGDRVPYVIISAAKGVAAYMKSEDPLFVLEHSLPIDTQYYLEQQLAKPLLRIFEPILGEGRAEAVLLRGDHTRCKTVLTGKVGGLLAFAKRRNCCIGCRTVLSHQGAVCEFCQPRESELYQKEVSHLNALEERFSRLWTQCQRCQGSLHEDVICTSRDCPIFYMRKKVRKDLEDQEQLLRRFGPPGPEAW
active: vorinostat -0.245
inactive: [1] 0.016 | silmitasertib 0.016 | [2] 0.005 | entospletinib -0.009

PDCD6IP isoform 2 (UniProt Q8WUM4)
active: vorinostat -0.473
inactive: [1] -0.001 | silmitasertib 0.019 | [2] -0.006 | entospletinib 0.018
